Screening data from PubChem.
Rows were chosen to be rich in hits. Some 7.6% of all compounds tested hit in one or more screens of this group.
KCNH2 3.1 block: inhibitors of human KCNH2 3.1 potassium channel isoform; 0.95% of 340,000 active; U2OS KCNH2 3.1, thallium flux FluxOr; hits give low values; activity change, % (tested at about 1.8 µM);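 active = maximum activity change below -70%; inconclusive = maximum activity change from -70% to -50%; inactive = maximum activity change above -50%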;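 note: thallium influx rate constant from kinetic fluorescence after stimulation buffer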
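We transduce U2OS cells with the mutant 3.1 virus, culture them overnight, load FluxOr with Red40 quencher for 45 min, then add stimulation buffer and read kinetically for 2 min to derive a normalized rate constant.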
MCF10A rerep: inducers of DNA re-replication in MCF 10A breast cells | MCF 10A DNA re-replication, Hoechst nuclear intensity, 48 h | Potency, µM (doses to about 46.1 µM), actives largely listed as activators | 2.9% of 350,000 active; note: nearly all actives have a fitted effect of over 50% in size
KB-V1 cytotox: KB-V1 MDR subline cytotoxicity | KB-V1 MDR cells viability, CellTiter-Glo, 72 h | Potency, µM (series often up to 46.1 µM), most hits filed as cytotoxic | 3.4% of 400,000 active | AID 1347076; note: nearly all actives have a fitted effect of over 60% in size
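KB-V1 cells (P-gp-expressing MDR subline of KB-3-1) in phenol-red-free DMEM with 10% FBS were exposed to library compounds over a concentration series for 72 h at 37 degrees C. Viability read by CellTiter-Glo luminescence; concentration-effect curves fitted after normalization.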
hERG WT inh: blocks the wildtype human KCNH2 potassium channel. AID 720551. U2OS, BacMam KCNH2, thallium flux FluxOr; hits give low values. activity change, % at 1.84 µM. 0.37% of 340,000 active;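 active = maximum activity change below -70%; inconclusive = maximum activity change between -70% and -50%; inactive = maximum activity change above -50%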
Target sequence (Q12809 whole entry, looked up): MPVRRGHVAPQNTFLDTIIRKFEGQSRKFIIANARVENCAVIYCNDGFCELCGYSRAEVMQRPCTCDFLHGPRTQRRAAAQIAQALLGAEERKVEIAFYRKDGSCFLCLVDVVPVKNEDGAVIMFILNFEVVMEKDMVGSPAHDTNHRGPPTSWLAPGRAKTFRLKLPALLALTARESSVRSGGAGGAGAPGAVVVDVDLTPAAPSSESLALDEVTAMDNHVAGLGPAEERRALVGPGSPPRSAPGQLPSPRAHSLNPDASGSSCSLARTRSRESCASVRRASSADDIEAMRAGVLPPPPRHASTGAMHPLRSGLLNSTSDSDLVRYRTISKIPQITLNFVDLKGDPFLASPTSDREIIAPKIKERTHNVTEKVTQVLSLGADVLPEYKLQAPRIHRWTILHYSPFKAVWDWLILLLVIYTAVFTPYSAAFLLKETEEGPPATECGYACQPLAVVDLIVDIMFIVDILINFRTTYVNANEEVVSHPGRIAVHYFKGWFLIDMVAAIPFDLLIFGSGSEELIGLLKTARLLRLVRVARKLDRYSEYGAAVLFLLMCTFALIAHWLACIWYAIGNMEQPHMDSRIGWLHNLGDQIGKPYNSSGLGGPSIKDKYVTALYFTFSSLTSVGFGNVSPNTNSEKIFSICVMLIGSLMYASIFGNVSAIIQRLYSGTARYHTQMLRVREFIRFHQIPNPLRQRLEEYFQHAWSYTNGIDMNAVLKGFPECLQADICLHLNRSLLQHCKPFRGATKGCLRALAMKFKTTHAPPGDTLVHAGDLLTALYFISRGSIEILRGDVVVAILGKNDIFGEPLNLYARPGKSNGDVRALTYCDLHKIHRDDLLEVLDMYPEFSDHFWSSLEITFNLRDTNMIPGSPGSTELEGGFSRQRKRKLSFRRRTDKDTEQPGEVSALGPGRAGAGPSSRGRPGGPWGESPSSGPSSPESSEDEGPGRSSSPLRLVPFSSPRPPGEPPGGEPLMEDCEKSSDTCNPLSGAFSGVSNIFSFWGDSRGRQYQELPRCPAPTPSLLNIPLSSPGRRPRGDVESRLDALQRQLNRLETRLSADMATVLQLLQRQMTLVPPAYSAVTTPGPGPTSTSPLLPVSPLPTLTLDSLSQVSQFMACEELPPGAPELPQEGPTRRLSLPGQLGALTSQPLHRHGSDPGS
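U2OS cells transduced with wild-type KCNH2 virus are loaded with FluxOr dye for 45 min, and thallium flux is measured in kinetic reads before and after stimulation buffer. Rate constants are normalized to DMSO controls.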
SW480 rerep: DNA re-replication induction in SW480 cells | Potency, µM (titrated, usually from 46.1 µM), most hits filed as activators | SW480 DNA re-replication, Hoechst DNA content imaging, 48 h | 1.8% of 340,000 active; note: nearly all actives have a fitted effect of over 55% in size
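Readout is total intensity of Hoechst-stained nuclei, excited at 405 nm and collected at 500-530 nm. Compound treatment lasted 48 hr at 37 C in 5% CO2 before staining.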
KB-3-1 cytotox: kills parental KB-3-1 adenocarcinoma cells; KB-3-1 viability, CellTiter-Glo ATP luminescence, 72 h; Potency, µM (titrated, usually from 46.1 µM), usual class: cytotoxic; 1.4% of 400,000 active; AID 1347075; note: nearly all actives have a fitted effect of over 60% in size
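Viability of parental KB-3-1 cells, measured by CellTiter-Glo luminescence, followed a 72 h incubation at 37 °C with pinned compounds in phenol-red-free DMEM containing 10% FBS.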
Numbers stand for hits; - = inactive; ? = inconclusive; . = no result shown; [ ] = dose if it differs, or a comment. Unless noted, calls come from the whole dose curve; as a rule, active = well fitted curve in the direction sought with a large enough effect; inconclusive = small, poorly fitted or top-dose-only effect, or another doubt; inactive = no such curve, though single readings can be large; an effect the other way counts as inactive or inconclusive.

SMILES | KCNH2 3.1 block | MCF10A rerep | KB-V1 cytotox | hERG WT inh | SW480 rerep | KB-3-1 cytotox
O=C1c2ccccc2C(=O)N1OS(=O)(=O)c1ccc(F)cc1 | - | - | - | - | - | -
CC1c2ccccc2N(NC(=O)Cc2ccccc2)C1C (centres undefined) | - | - | - | - | - | -
O=c1[nH]c(=O)c2cc([N+](=O)[O-])cc([N+](=O)[O-])c2[nH]1 | - | - | - | - | ? | -
COc1ccccc1C1=NC(c2ccccc2)CN1c1ccccc1 (centres undefined) | - | 5.2µM | - | - | 6.5µM | -
COc1ccc(OC)c(NC(=S)NCCSc2ccc(C)cc2)c1 | - | - | 23µM | - | - | -
COc1ccc(NS(=O)(=O)c2cc(NC(=O)c3sccc3C)ccc2N2CCOCC2)cc1 | - | ? | - | - | ? | 7.31µM
COc1ccc(C(CC(=O)N2CCCCC2)NC(=O)C(F)(F)F)cc1 (centres undefined) | - | - | - | - | - | -
Cc1cc(C)c(S(=O)(=O)CCC(C)C)c(=O)[nH]1 | - | - | - | - | - | -
CCN1CCCC1CNC(=O)c1cc2c(-c3cccc(OC)c3)nn(C)c2s1 (centres undefined) | - | - | - | - | - | -
CCN(CC)CCCN(c1ccccc1)C1Cc2ccccc2C1 | . | - | . | . | ? | .
Cc1ccccc1Nc1nc(-c2cccnc2)nc2ccccc12 | - | - | - | - | - | -
O=C1CCCN1c1ccc(S(=O)(=O)NCCc2ccc(Cl)cc2)cc1 | - | - | 18.4µM | - | - | -
CCSc1nnc(NC(=O)c2nc(S(=O)(=O)Cc3ccc(F)cc3)ncc2Cl)s1 | - | - | - | - | ? | ?
CCCCCCCCN1C(=O)[C@H](CC(=O)NCCCC)C[C@@]2(C(=O)OC)CC(C)(C)CC=C12 | . | . | 21µM | . | . | ?
N#Cc1nnn2c1nc(N)c1c(Cl)cccc12 | . | . | 0.58µM | . | . | 1.3µM
CCOc1ccc(CCNC(=O)C2CCN(S(=O)(=O)N3CCC(C)CC3)CC2)cc1OCC | - | - | 2.6µM | - | - | -
Cc1noc(C)c1C(=O)N1CCC(Cc2ccccc2)CC1 | - | - | 15µM | - | - | -
COc1c(/C=N/Nc2ccc([N+](=O)[O-])cc2[N+](=O)[O-])c(C)nn1-c1ccccc1 | - | - | - | - | - | -
COc1ccc(C2CC(O)(c3ccccc3)Oc3c(C)ccc(C)c32)cc1 (centres undefined) | - | ? | ? | - | ? | ?
O=C(C[n+]1ccc(Cc2ccccc2)cc1)Nc1ccc([N+](=O)[O-])cc1Cl | - | ? | - | . | - | -
N#Cc1nc(-c2cccs2)oc1NCCCN1CCOCC1 | - | - | - | - | - | -
CCOC(=O)c1sc2nc3c(cc2c1N)COC(C)(CC)C3 (centres undefined) | - | 18µM | - | - | ? | -
C=CCOC(=O)C1=C(C)NC(SCC)=C(C#N)C1c1ccc(Cl)cc1 (centres undefined) | - | 23µM | 23µM | - | ? | ?
Cc1ccc(NC(=O)c2ccc(S(=O)(=O)NCc3ccco3)cc2)nc1 | - | ? | ? | - | 21µM | 21µM
COc1ccccc1-c1cc(C(F)(F)F)nc(S(=O)(=O)CCCC(=O)O)n1 | - | ? | - | - | 3.5µM | -
SMILES | KCNH2 3.1 block | MCF10A rerep | KB-V1 cytotox | hERG WT inh | SW480 rerep | KB-3-1 cytotox
COc1ccc(-c2noc(CSc3nc4ccccc4[nH]3)n2)cc1OC | . | . | - | . | . | ?
Cc1cccc(NC(=S)NCC(C)CSc2ccc(Cl)cc2)c1 (centres undefined) | - | 18µM | ? | - | ? | ?
Cc1cc(C(=O)Cn2cnc3cc(F)ccc3c2=O)c(C)n1C1CC1 | - | - | - | - | - | -
S=c1[nH]nc(-c2cccnc2)n1/N=C/c1ccc(Br)s1 | -99 | - | - | - | - | -
CCn1c(SCC(=O)c2cccs2)nnc1-c1cccs1 | - | - | - | - | ? | -
CCc1ccc(NC(=O)c2c(C(=O)Nc3ccccc3)sc3nc(C)cc(=O)n23)cc1 | - | 18µM | - | . | - | -
COc1cccc(CNC(=O)Cn2c(=O)oc3cc(S(=O)(=O)N4CCCCCC4)ccc32)c1 | . | . | - | . | . | ?
COc1ccc(-c2cc(-c3ccccc3)nc(SCC(=O)Nc3ncc(C)s3)c2C#N)cc1 | - | - | 9.2µM | - | - | -
